From PubChem BioAssay (NCI)
Compounds without any hit were thinned out: in the full panel of roughly 79,000, 15% have a hit. Calls of active or inactive are those of the source. No stated cut-off is given here; in the data, active means growth inhibition above about 70%; inactive means the rest.

Legend:
[1] = NCI Yeast Anticancer Drug Screen. Data for the wt1 strain (AID 149);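 further: 0% = growth of vehicle-treated wt1 cultures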; details: S. cerevisiae wt1 strain (SPY 50644) growth inhibition, hits give high values
In short: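 wt1 strain grown with compound or vehicle; inhibition taken from the growth difference.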

[2] = NCI Yeast Anticancer Drug Screen. Data for the rad50EPP+ strain (AID 151);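 further: 0% = growth of vehicle-treated control cultures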; details: S. cerevisiae rad50 mutant strain, hits give high values
In short: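 Vehicle-normalised growth inhibition; rad50EPP+ yeast strain, altered in DNA damage repair, compound-treated.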

[3] = NCI Yeast Anticancer Drug Screen. Data for the mgt1 strain (AID 153); details: S. cerevisiae mgt1 mutant growth inhibition, hits give high values
In short: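 Vehicle-normalized growth inhibition is determined in mgt1 yeast, a strain selected for a defined alteration in DNA repair or cell cycle control.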

[4] = NCI Yeast Anticancer Drug Screen. Data for the rad50 strain (AID 155);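 further: 0% = growth of vehicle-only cultures of the same strain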; details: S. cerevisiae rad50 strain growth inhibition, hits give high values
In short: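 DNA repair mutant yeast, compound exposure, growth read-out; inhibition is taken relative to vehicle.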

[5] = NCI Yeast Anticancer Drug Screen. Data for the mec2-1 strain (AID 157); details: S. cerevisiae mec2-1 strain, hits give high values
In short: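 Mutant yeast (mec2-1) grown with compound; growth inhibition relative to vehicle control reported.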

[6] = NCI Yeast Anticancer Drug Screen. Data for the rad14 strain (AID 159);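 further: 0% = growth of vehicle-treated control cultures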; details: S. cerevisiae rad14 strain growth inhibition, hits give high values
In short: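 DNA repair-defective yeast, compound-exposed; % growth inhibition derived by comparison with vehicle-treated controls.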

[7] = NCI Yeast Anticancer Drug Screen. Data for the sgs1 mgt1 strain (AID 161);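 further: 0% = growth of cultures given vehicle only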; details: S. cerevisiae sgs1 mgt1 strain, hits give high values
In short: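 Compounds are added to genetically altered yeast, and growth is compared with cultures given vehicle alone to give percent inhibition.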

[8] = NCI Yeast Anticancer Drug Screen. Data for the CLN2oe strain (AID 163);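 further: 0% = growth of vehicle-only control cultures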; details: S. cerevisiae CLN2oe strain, hits give high values
In short: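 Compounds are applied to yeast harbouring a defined cell-cycle control change; reduced growth compared with vehicle-treated controls gives the value.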

[9] = NCI Yeast Anticancer Drug Screen. Data for the cln2 rad14 strain (AID 165);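 further: 0% = growth equal to vehicle treated cultures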; details: S. cerevisiae cln2 rad14 strain, hits give high values
In short: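 Readout is yeast growth inhibition versus vehicle-treated controls, using a strain with cln2 and rad14 alterations exposed to compound.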

[10] = NCI Yeast Anticancer Drug Screen. Data for the bub3 strain (AID 167); details: S. cerevisiae bub3 mutant strain, hits give high values
In short: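 In this screen, a yeast mutant lacking normal mitotic checkpoint function is challenged with compound. Relative growth versus vehicle gives the inhibition value.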

[11] = NCI Yeast Anticancer Drug Screen. Data for the wt2 strain (AID 169);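 further: 0% = growth of vehicle-treated yeast cultures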; details: S. cerevisiae wt2 strain growth inhibition, hits give high values
In short: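 Against vehicle-treated controls, the growth of yeast exposed to each compound was compared, and the inhibition was recorded.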

[12] = NCI Yeast Anticancer Drug Screen. Data for the mlh1 strain (AID 171);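 further: 0% = growth of vehicle-treated control cultures of the same strain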; details: S. cerevisiae mlh1 strain growth inhibition, hits give high values
In short: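 Measured: yeast growth. Reference: vehicle-treated controls. Organism: strain with a defined alteration affecting DNA damage repair or cell cycle control, treated with compound.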

[13] = NCI Yeast Anticancer Drug Screen. Data for the sgs1 strain (AID 173);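 further: 0% = growth of vehicle-only control cultures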; details: S. cerevisiae sgs1 mutant, hits give high values
In short: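 Each compound was added to cultures of the altered yeast strain. Growth was recorded, and inhibition was derived by comparison with vehicle controls.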

[14] = NCI Yeast Anticancer Drug Screen. Data for the rad18 strain (AID 177); details: S. cerevisiae rad18 mutant growth inhibition, hits give high values
In short: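 Vehicle-treated cultures served as the baseline for scoring compound-induced growth inhibition in DNA-repair-mutant yeast.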

[15] = NCI Yeast Anticancer Drug Screen. Data for the mlh1 rad18 strain (AID 175); details: S. cerevisiae mlh1 rad18 strain growth inhibition, hits give high values
In short: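 Genetically defined yeast (DNA repair-deficient) exposed to compounds; growth inhibition determined relative to vehicle.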

[16] = at 5.0 µM (retest, dose inferred, filed as 0.5)
[17] = at 50.0 µM (retest, dose inferred, filed as 5.0)

Measured: growth inhibition

N=c1oc2ccccc2cc1-c1nc2ccccc2[nH]1
active: [2]; at 33.0 µM 85% | [2]; at 100.0 µM 91% | [3]; at 100.0 µM 79% | [4]; [17] 85% | [4]; at 100.0 µM 88% | [6]; at 100.0 µM 88% | [11]; at 100.0 µM 80% | [12]; at 100.0 µM 82% | [13]; at 100.0 µM 82% | [14]; at 100.0 µM 71%
inactive: [1]; at 1.2 µM 1% | [1]; at 3.7 µM 9% | [1]; at 11.0 µM 15% | [1]; at 33.0 µM 28% | [1]; at 100.0 µM 45% | [2]; at 1.2 µM 30% | [2]; at 3.7 µM 48% | [2]; at 11.0 µM 58% | [3]; at 1.2 µM 13% | [3]; at 3.7 µM 11% | [3]; at 11.0 µM 24% | [3]; at 33.0 µM 43% | [4]; at 1.2 µM 15% | [4]; at 3.7 µM 18% | [4]; [16] 7% | [4]; at 11.0 µM 31% | [4]; at 33.0 µM 64% | [4]; at 50.0 µM 70% | [5]; at 1.2 µM -6% | [5]; at 3.7 µM 10% | [5]; [16] 2% | [5]; at 11.0 µM 11% | [5]; at 33.0 µM 26% | [5]; [17] 66% | [5]; at 50.0 µM 31.8% | [5]; at 100.0 µM 62% | [6]; at 1.2 µM 5% | [6]; at 3.7 µM 11% | [6]; at 11.0 µM 25% | [6]; at 33.0 µM 39% | [7]; [16] 13% | [7]; [17] 62% | [7]; at 50.0 µM 47.8% | [8]; at 1.2 µM 6% | [8]; at 3.7 µM -21% | [8]; at 11.0 µM 12% | [8]; at 33.0 µM 25% | [8]; at 100.0 µM 47% | [9]; [16] 5% | [9]; [17] 27% | [9]; at 50.0 µM 28.3% | [10]; at 1.2 µM -13% | [10]; at 3.7 µM -12% | [10]; [16] 23% | [10]; at 11.0 µM -3% | [10]; at 33.0 µM 9% | [10]; [17] 56% | [10]; at 50.0 µM 33.8% | [10]; at 100.0 µM 57% | [11]; at 1.2 µM -31% | [11]; at 3.7 µM -29% | [11]; at 11.0 µM -13% | [11]; at 33.0 µM 47% | [12]; at 1.2 µM 0% | [12]; at 3.7 µM 3% | [12]; at 11.0 µM 17% | [12]; at 33.0 µM 42% | [13]; at 1.2 µM 15% | [13]; at 3.7 µM 28% | [13]; at 11.0 µM 41% | [13]; at 33.0 µM 59% | [14]; at 1.2 µM 2% | [14]; at 3.7 µM 5% | [14]; at 11.0 µM 14% | [14]; at 33.0 µM 27%

CN(C)c1ccc(/C=C/c2ccnc3ccc4ccccc4c23)cc1
inactive: [1]; at 1.2 µM -6% | [1]; at 3.7 µM -9% | [1]; at 11.0 µM -6% | [1]; at 33.0 µM 34% | [1]; at 100.0 µM 48% | [2]; at 1.2 µM 2% | [2]; at 3.7 µM 8% | [2]; at 11.0 µM 15% | [2]; at 33.0 µM 4% | [2]; at 100.0 µM -14% | [3]; at 1.2 µM -3% | [3]; at 3.7 µM -2% | [3]; at 11.0 µM 45% | [3]; at 33.0 µM 69% | [3]; at 100.0 µM 58% | [4]; at 1.2 µM -7% | [4]; at 3.7 µM 3% | [4]; [16] 9% | [4]; at 11.0 µM 30% | [4]; at 33.0 µM 67% | [4]; [17] -7% | [4]; at 50.0 µM 69% | [5]; at 1.2 µM -7% | [5]; at 3.7 µM -7% | [5]; [16] -7% | [5]; at 11.0 µM 4% | [5]; [17] -18% | [5]; at 50.0 µM 27.3% | [6]; at 1.2 µM -5% | [6]; at 3.7 µM -4% | [6]; at 11.0 µM 28% | [7]; [16] -2% | [8]; at 1.2 µM -11% | [8]; at 3.7 µM -16% | [8]; at 11.0 µM -15% | [8]; at 33.0 µM 2% | [8]; at 100.0 µM 55% | [9]; [16] -14% | [9]; [17] 22% | [9]; at 50.0 µM 6.65% | [10]; at 1.2 µM -6% | [10]; at 3.7 µM -8% | [10]; [16] -4% | [10]; at 11.0 µM 6% | [10]; [17] 3% | [11]; at 1.2 µM -6% | [11]; at 3.7 µM -5% | [11]; at 11.0 µM 50% | [11]; at 33.0 µM 61% | [11]; at 100.0 µM 51% | [12]; at 1.2 µM -8% | [12]; at 3.7 µM 0% | [12]; at 11.0 µM 45% | [12]; at 33.0 µM 67% | [12]; at 100.0 µM 68% | [13]; at 1.2 µM -3% | [13]; at 3.7 µM 11% | [13]; at 11.0 µM 67% | [13]; at 100.0 µM 68% | [15]; [16] -3% | [15]; [17] 37% | [14]; at 1.2 µM 2% | [14]; at 3.7 µM 20%
active: [4]; at 100.0 µM 70% | [5]; at 33.0 µM 82% | [5]; at 100.0 µM 82% | [6]; at 33.0 µM 83% | [6]; at 100.0 µM 80% | [7]; [17] 76% | [7]; at 50.0 µM 91.4% | [10]; at 33.0 µM 83% | [10]; at 50.0 µM 70% | [10]; at 100.0 µM 79% | [13]; at 33.0 µM 77% | [15]; at 50.0 µM 72% | [14]; at 11.0 µM 75% | [14]; at 33.0 µM 84% | [14]; at 100.0 µM 75%
